Not all results are given here.
aSyn UTR act: Activators working through SNCA 5'UTR binding (MLPCN). alpha-synuclein 5'UTR reporter, activators screen. activity score, % (tested at 7.5 µM), hits read low. actives 7.1% (n = 300,000). AID 1814; in the data active = activity score below about -60%
Numbers without * were called inactive.

SMILES | aSyn UTR act
O=C(/C=C/c1ccccc1Cl)Nc1ccncc1 | -346*
CCN(CC)CCCNc1oc(/C=C/c2ccccc2)nc1C#N | -64*
Cc1ccc(NC(=O)c2cc3ccccc3o2)nc1 | -95*
CCC(C)(C)C(=O)Nc1nnc(CCc2ccccc2)s1 | -141*
c1ccc(N2CCN(c3nc4cc5c(cc4s3)OCCO5)CC2)cc1 | -157*
COc1ccc(-c2nc(N/N=C(\C)c3ccc(O)cc3)c3ccccc3n2)cc1 | -92*
COc1ccc(NC(=O)c2ccc3snnc3c2)cc1 | -107*
Cc1ccc(-c2cc3nc(C)cc(NCc4ccco4)n3n2)cc1 | -157*
COc1ccccc1-c1ccc(=O)n(CC(=O)NCc2cccs2)n1 | -73*
CCOC(=O)c1cnc(-c2ccccc2)nc1N(C)C | -241*
Cc1cnc(NC(=O)c2cc3c(C)nn(-c4ccccc4)c3s2)s1 | -66*
COc1cc(/C=C/c2nc3ccccc3c(=O)[nH]2)ccc1OC(F)F | -195*
COc1cc(NC(=O)c2cc(-c3ccccc3Cl)on2)cc(OC)c1OC | -76*
C/C(=N/O)c1cccc(N2Cc3ccccc3C2)c1 | -74*
O=C(CSc1nnc(NC(=O)c2ccc(F)cc2)s1)NC1CC1 | -79*
O=C(Nc1ncc(Cc2cccc(Cl)c2Cl)s1)C1CCCO1 (stereo not drawn) | -128*
Cn1c(=NC(=O)c2ccco2)sc2ccccc21 | -126*
Cc1cc(C)n(CCN(C)C(=O)CCc2nnc(CCC3CCCCC3)o2)n1 | -145*
CCn1nnnc1SCC(=O)c1ccc2c(c1)OCCO2 | -137*
Nc1ccc(C(=O)Nc2ccc(NC(=O)c3ccco3)c(O)c2)cc1 | -82*
O=C(NC(=S)Nc1ccccc1)C1CCCCC1 | -63*
COc1ccc(OCC(=O)Nc2ccccc2Cl)cc1 | -111*
Cc1ccc(-c2nc(-c3cccnc3)no2)c(C)c1 | -92*
O=C(Nc1ccc(Oc2c(F)c(F)c(F)c(F)c2F)cc1)OC1CCN2Cc3ccccc3N=C12 (stereo not drawn) | 104
Cc1ccc(C(=O)N/N=C2\SCC(=O)N2c2cc(C)ccc2C)cc1 | -94*
SMILES | aSyn UTR act
CCCCN1C(=O)/C(=C/C=C2\SCCN2C)SC1=S | -121*
Cc1csc(NC(=O)CSc2nsc(SCC(=O)Nc3nc(C)cs3)c2C#N)n1 | -210*
NC(=O)COc1ccc2oc(-c3ccccc3)cc(=O)c2c1 | -166*
Cc1ccc(O)c(NC(=O)c2ccco2)c1 | -66*
Cc1ccc(S(=O)(=O)Nc2cccc(-c3ccc(N4CCCCCC4)nn3)c2)cc1C | -117*
O=c1c(O)c(-c2ccc(O)c(O)c2)oc2cc(O)cc(O)c12 | -109*
COc1cccc(OCc2cc(/C=N/Nc3ccc(C(=O)O)cc3)ccc2OC)c1 | -92*
COc1cccc(-c2nnc(NC(=O)c3ccco3)s2)c1 | -97*
O=C(Nc1ccccc1F)c1ccc(C(=O)c2ccccc2)cc1 | -100*
O=C(Nc1nc2ccc(F)cc2s1)C1CCCO1 (stereo not drawn) | -145*
C/C(=N/NC(=O)c1cccc(N2CCCC2=O)c1)c1ccncc1 | -166*
CCOC(=O)N1CC=C2C(C#N)=C(N)C(C#N)(C#N)[C@H](c3ccccc3OCC)[C@H]2C1 | -90*
O=C(NCCCc1ccccc1)c1cccs1 | -88*
Cc1cc2nc(-c3ccc(SCc4ccc(C(=O)O)cc4)nc3)[nH]c2cc1C | -160*
COc1ccc(OC)c(-c2csc(NC(=O)C3=NN(c4ccccc4)C(=O)CC3)n2)c1 | -129*
Cc1csc(=NC(=O)c2ccccc2)n1C | -126*
CCCc1cc(=O)n2[nH]c(-c3ccc(C)cc3)cc2n1 | -129*
COc1ccc2nc(NC(=O)c3ccc4ncsc4c3)sc2c1 | -134*
CC1CCN(C(=O)COC(=O)c2ccccc2NC(=O)c2ccco2)CC1 | -73*
O=C(Nc1ccccn1)c1ccc(Br)s1 | -191*
O=C(Nc1ccccc1N1CCCC1)c1ccc([N+](=O)[O-])o1 | -112*
Cc1ccc(OCC(=O)Nc2sc3c(c2C#N)CCC3)cc1 | -99*
COc1cc(/C=N/Nc2ccccn2)ccc1OCC(C)C | -127*
CC(OC(=O)CNC(=O)c1ccccc1F)C(=O)Nc1nc(-c2ccccc2)cs1 (stereo not drawn) | -104*
CCCCN(CC)CCNC(=O)c1cc2c(-c3ccc(Cl)cc3)nn(C)c2s1 | 79
SMILES | aSyn UTR act
Nc1c(-c2cccs2)cnn1-c1nc(-c2ccc(F)cc2)cs1 | -124*
COc1ccc(/C=N\n2nnc3ccccc32)cc1 | 73
CC(C)c1ccc2c(c1)C1Cc3ccccc3C1N2 (stereo not drawn) | -196*
O=C(CSc1ccc(-c2nc3ccccc3[nH]2)cn1)Nc1ccc2c(c1)OCCO2 | -235*
Cc1c2ccccc2nc2c(F)c(NC(C)C)c(F)c(F)c12 | -106*
Cc1ccc(NC(=O)CCCc2ccccc2)nc1 | -100*
COc1ccc(C(=O)Nc2cc(C(=O)NCCc3ccccc3)ccc2Cl)cc1 | -69*
O=c1sc2ccccc2n1COc1ccc(Cl)cc1 | -90*
CCn1nnc2cc(C(=O)NCCc3ccccc3F)ccc21 | 63
CCOC(=O)C1(Cc2cccc(OC)c2)CCCN(C(=O)c2ccc(OC)o2)C1 (stereo not drawn) | -126*
COc1ccccc1-c1noc(-c2ccncc2)n1 | -74*
COc1ccc2c(Cn3cnc4cc([N+](=O)[O-])ccc4c3=O)cc(=O)oc2c1 | 72
COC(=O)c1c(-c2ccc(F)cc2)csc1NC(=O)C1CCCO1 (stereo not drawn) | -85*
O=C(COc1ccccc1Cl)N1CCc2ccccc2C1 | -91*
O=C(Nc1ccc(-c2cn3c(n2)SCC3)cc1)c1ccco1 | -170*
CCOc1cc(N(CC)CC)ccc1/C=C(/C#N)c1nc2ccccc2[nH]1 | -107*
COc1cc(NC(=O)/C=C/c2ccccc2[N+](=O)[O-])cc(OC)c1 | -114*
CCCCCCCCC/C(=N\O)c1ccccn1 | -75*
CC(C)CNc1nc(N)c([N+](=O)[O-])c(NCC2CCCO2)n1 (stereo not drawn) | 51
Cc1sc(NC(=O)c2ccccc2)c(C#N)c1-c1ccccc1 | -141*
CCOC(=O)Cc1csc(NC(=O)c2cnc3sc(C)cn3c2=O)n1 | -112*
CCc1nc2oc3ccccc3c(=O)c2cc1C(=O)OC | -156*
O=C(Nc1ccccc1Cl)c1ccc2nccnc2c1 | -96*
O=C1NC(c2ccc(Cl)cc2)Nc2ccccc21 (stereo not drawn) | -62*
Cc1cc(C)c(C#N)c(SCC(=O)Nc2ccc3c(c2)OCO3)n1 | -145*
SMILES | aSyn UTR act
CCCCCc1ccc(-c2nnc(N)s2)cc1 | -98*
CCOc1ccc(C(=O)Nc2ccc3c(c2)OCCO3)cc1OC | -144*
CCOC(=O)c1ccc(-c2ccc(/C=N/NC(=O)c3cncc(Br)c3)o2)cc1 | -164*
CC1=CC(=C2C(=O)c3ccccc3C2=O)C=C(C)N1Cc1ccco1 | -217*
O=C(NCCc1ccccn1)c1cc2ccccc2o1 | -102*
CCOC(=O)c1ccc(NC(=O)Nc2ccc(F)cc2)cc1 | -106*
O=C(Cc1ccccc1)NC(=S)Nc1ccc2oc(-c3ccccc3)nc2c1 | -106*
Cc1c(C(=O)NCC2CCCO2)sc2nc(-c3ccc(F)cc3)cn12 (stereo not drawn) | -84*
c1ccn2cc(CSC3=NCCS3)nc2c1 | -118*
Cc1ccc2ccc3ccc(C)nc3c2n1 | 72
COc1ccc(Nc2oc(-c3ccc(OC)cc3)nc2C#N)cc1 | -132*
CCN1CCN(C(=O)c2cc3c(-c4ccc(Cl)cc4)nn(C)c3s2)CC1 | -68*
COCCCn1c(SCC(=O)Nc2ccc(C(C)=O)cc2)nc2ccccc2c1=O | -84*
COc1ccc(Cc2nc3ccc(C(=O)NC(C)C)cc3o2)cc1 | -107*
Nc1c(C(=O)Nc2nc3ccccc3s2)sc2nc(-c3cccs3)ccc12 | 106
CCc1noc(C)c1C(=O)Nc1nc(-c2cccs2)cs1 | -66*

Source: PubChem BioAssay
